POLI inh: qHTS for Inhibitors of Polymerase Iota. DNA polymerase iota (Homo sapiens), Q9UNA4. Potency, µM (highest dose often 115 µM), without a hit: top-dose activity, negative = inhibition, hits mostly inhibitors. hit rate 1% among 390,000. Pol iota fluorescent replication assay, 10 min
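Pol iota at 10 nM preincubated 15 min with compounds at room temperature; reaction started with fluorescent substrate, 50 nM final. Fluorescence read kinetically at 0 and 10 min; buffer-only wells as negative control.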
POLK inh: qHTS for Inhibitors of Polymerase Kappa | DNA polymerase kappa (Homo sapiens), Q9UBT6 | purified Pol kappa, fluorescent DNA synthesis assay, 10 min | Potency, µM (highest dose often 107 µM), inactives show at the top dose activity, negative = inhibition, hits mostly inhibitors | hit rate 0.53% among 400,000 | AID 588579, 2011; note: % is set by controls: 0 for no effect and ±100 for the full control effect
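Fluorescent qHTS in 1536-well format: enzyme (10 nM) and compound sat 15 min at room temperature before 50 nM substrate (final) was added. Signal taken at 0 and 10 min; no-enzyme buffer wells were negative controls.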
L3MBTL1 block: qHTS Assay for the Inhibitors of L3MBTL1; Lethal(3)malignant brain tumor-like protein 1 (Homo sapiens), Q9Y468; AlphaScreen L3MBTL1–H3K9me1 peptide binding; Potency, µM (titrated, usually from 57.1 µM), for inactives: at the highest dose activity, negative = inhibition, hits mostly inhibitors; hit rate 0.66% among 230,000; AID 485360, 2010; note: % is set by controls: 0 for no effect and ±100 for the full control effect; nearly all actives have a fitted effect of over 60% in size
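First, the protein-peptide complex forms for 30 min at room temperature (L3MBTL1 50 nM, biotinylated H3K9me1 peptide 75 nM). Next, compounds are pin-transferred and incubated 30 min. Finally, AlphaScreen beads are added and read after 30 min.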
Pol eta inh: qHTS for Inhibitors of Polymerase Eta | DNA polymerase eta (Homo sapiens), Q9Y253 | recombinant Pol eta, fluorescent DNA replication assay | Potency, µM (series often up to 114 µM), for inactives: top-dose activity change, negative = inhibition, most hits filed as inhibitors | hit rate 1.2% among 390,000 | AID 588591, 2011; note: % is set by controls: 0 for no effect and ±100 for the full control effect
Target sequence (Q9Y253 whole entry, looked up): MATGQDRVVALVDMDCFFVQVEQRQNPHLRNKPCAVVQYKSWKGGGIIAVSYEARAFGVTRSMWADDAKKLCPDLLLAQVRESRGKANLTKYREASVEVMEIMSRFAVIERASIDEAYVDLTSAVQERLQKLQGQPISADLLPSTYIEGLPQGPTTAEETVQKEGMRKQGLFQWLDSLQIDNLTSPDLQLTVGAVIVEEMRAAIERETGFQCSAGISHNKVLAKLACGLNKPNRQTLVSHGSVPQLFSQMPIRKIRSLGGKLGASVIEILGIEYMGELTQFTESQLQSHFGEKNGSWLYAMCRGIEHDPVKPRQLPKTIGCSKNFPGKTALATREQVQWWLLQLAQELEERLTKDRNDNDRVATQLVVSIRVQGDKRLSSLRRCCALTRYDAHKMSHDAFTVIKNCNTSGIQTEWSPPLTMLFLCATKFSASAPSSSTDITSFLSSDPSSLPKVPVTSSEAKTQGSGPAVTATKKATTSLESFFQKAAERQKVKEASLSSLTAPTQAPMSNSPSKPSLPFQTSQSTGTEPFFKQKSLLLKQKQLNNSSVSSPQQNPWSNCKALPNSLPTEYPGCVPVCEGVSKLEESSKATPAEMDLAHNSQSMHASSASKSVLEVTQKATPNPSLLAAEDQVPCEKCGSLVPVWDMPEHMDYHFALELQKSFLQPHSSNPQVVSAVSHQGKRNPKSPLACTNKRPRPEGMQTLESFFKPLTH
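Fluorescent replication assay: 50 nM final substrate added after a 15 min room-temperature compound preincubation with 10 nM enzyme. Signal taken at 0 min and again at 10 min.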
Pol beta inh: qHTS Assay for Inhibitors of DNA Polymerase Beta; Pol beta primer extension/strand displacement, fluorescence kinetic; P06746; Potency, µM (top dose mostly 114 µM), inactives show at the top dose activity change, negative = inhibition, actives largely listed as inhibitors; hit rate 1.3% among 340,000; note: % is set by controls: 0 for no effect and ±100 for the full control effect
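Kinetic readout of DNA synthesis with strand displacement by Pol beta. Compound and 10 nM enzyme sit 15 min at room temperature; 50 nM substrate starts the reaction, read immediately and at 10 min.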
* = called active by the depositor; ? = inconclusive; · = no result given; [ ] = remark or other dose. An excerpt weighted towards active compounds, which were near 2.4% of everything screened. Calls come from the whole dose curve; as a rule, active = well fitted curve in the direction sought with a large enough effect; inconclusive = small, poorly fitted or top-dose-only effect, or another doubt; inactive = no such curve, though single readings can be large; an effect the other way counts as inactive or inconclusive. Potency is the fitted concentration of half-maximal effect.

SMILES	POLI inh	POLK inh	L3MBTL1 block	Pol eta inh	Pol beta inh
O=C1C(=Cc2ccncc2)CCCc2ccccc21	·	·	·	6%	·
COc1ccc(CC(=O)OCC(=O)Nc2ncc(Cl)c(C)c2Cl)cc1	?	-38%	-9%	20µM*	·
NS(=O)(=O)c1ccc(CNS(=O)(=O)c2cc(C(=O)O)ccc2Cl)cc1	?	-70%	?	20µM*	?
Cn1c2ccccc2n2c(=O)c(Cl)c(-c3ccccc3)c(C#N)c12	1%	-19%	5%	0%	28%
CCN(CC)C(=O)CSC1=N/C(=C/c2ccco2)C(=O)N1c1ccc(OC)c(Cl)c1	-16%	-12%	-7%	?	?
Nc1nc(=S)ss1	28µM*	-12%	·	-2%	·
CC(C)(C)OC(=O)N1CCC(c2c(C(=O)N3CCN(c4ccccn4)CC3)cnn2-c2ccc(F)cc2F)CC1	26%	-18%	·	-3%	-7%
O=C(NCc1cccs1)c1cc(-c2ccncc2)nc2ccc(Br)cc12	·	·	-6%	·	40µM*
Cc1nnc(N/N=C/c2ccccc2F)n1N	?	-4%[60.1 µM]	·	-21%	26%
COc1ccc2nc(C)cc(SCC(=O)NNC(=O)COc3cccc4ccccc34)c2c1	?	-22%	11%	?	13µM*
CN(C)CCCn1c(=S)[nH]c2ccccc2c1=O	44%	-11%	-16%	6%	0%
CN(C(=O)c1cc(C(=O)N(C)c2ccccc2)cc([N+](=O)[O-])c1)c1ccccc1	10%	-21%	-4%[2.29 µM]	-17%	12%
Cc1ccc(C)c2c1NC(C(=O)O)C1CC=CC21 (configuration not stated)	11µM*	3.2µM*	·	·	·
C=C1CCN(C(CC(C)C)C(=O)NCc2ccc(OC)cc2)S(=O)(=O)c2ccccc21 (configuration not stated)	-3%	-25%	·	·	·
CCOC(=O)c1c(NC(=O)Cc2ccccc2)sc2c1CCN(C)C2	-3%	11%	?	-11%	0%
CC(/C=N/NC(=O)c1ccc2nc(C)[nH]c2c1)=C\c1ccccc1	-5%	-1%	-1%	?	28µM*
Cc1cccc(N2CCN(CCNC(=O)Nc3ccc(Cl)cc3)CC2)c1C	2%	-4%	·	11%	-11%
Cc1cc(/C=C2/C(=N)N3C(=NC2=O)SN=C3S(C)(=O)=O)c(C)n1-c1ccccc1F	?	-13%	·	79µM*	5%
CCc1nc(-c2cc(S(=O)(=O)N3CCN(c4ccc(F)cc4)CC3)ccc2OC)no1	-6%	1%	·	-19%	-22%
CCCCOc1ccc(Cn2c(=O)sc3ccccc32)cc1OC	-9%	-15%	·	-20%	14%
Cc1[nH]c2ccccc2c1C(c1ccccc1)c1ccc(Cl)s1 (configuration not stated)	10%	-11%	·	-17%	-8%
CC(=O)N(C)c1ccc(N=Nc2c(C)[nH]n(C(N)=S)c2=O)cc1	-15%	-7%[60.1 µM]	·	-11%	-1%
Cc1ccc(C)c(NC(=O)Cn2nnc(C(=O)NCCc3ccccc3)c2N)c1	-19%	-15%	·	-24%	?
COc1ccc(CCNC(=O)CCCCn2c(=O)c3ccccc3n(Cc3cc(C)ccc3C)c2=O)cc1OC	79µM*	-5%	·	-4%	6%
NC(=O)CC(NC(=O)Cc1ccc(Cl)cc1)c1ccc(NCCCN2CCCC2=O)c([N+](=O)[O-])c1 (configuration not stated)	4%	9%	-2%	-10%	1%
SMILES	POLI inh	POLK inh	L3MBTL1 block	Pol eta inh	Pol beta inh
COc1ccc(NC(=O)CSc2nc(-c3ccco3)cc(C(F)(F)F)n2)cc1OC	13%	1%	·	-7%	17%
COc1ccc(NC(=O)c2c(C)oc3ccc(O)c(CN4CCN(C)CC4)c23)cc1Cl	18%	0%	·	-19%	3%
Nc1nc(SCC(=O)N2N=C3/C(=C\c4ccco4)CCCC3C2c2ccco2)n[nH]1 (configuration not stated)	40µM*	-32%	·	?	·
O=C(O)c1cc(NS(=O)(=O)c2ccc(N3CCOCC3)c([N+](=O)[O-])c2)cc(C(=O)O)c1	7%	-7%	-13%	4%	-2%
O=[N+]([O-])c1c(Nc2ccccc2O)cc(Cl)c2nonc12	11µM*	-2%	?	45µM*	18µM*
CC(=O)NC1=NN(C(C)=O)C(C)(c2ccccc2)S1 (configuration not stated)	7%	-8%[60.1 µM]	32µM*	-2%	7.1µM*
CC(=O)c1sc2nc(C)c3c(c2c1N)CCCC3	105%	-3%	15%	-24%	-28%
Cc1[nH]n(C(N)=S)c(=O)c1N=Nc1ccc([N+](=O)[O-])cc1Cl	40µM*	-14%	·	-24%	29%
CC(=O)C1=C(c2ccccc2)NC(=S)NC1c1ccc(O)c(O)c1 (configuration not stated)	18µM*	-49%	?	?	4µM*
CCc1ccc(CNc2ccc(O)cc2)cc1	2.8µM*	-18%	7.9µM*	25µM*	?
CCOc1ccc(-c2nc3scc(-c4cccs4)c3c(=O)[nH]2)cc1	13%	-1%	6%	-10%	-22%
CCn1c2ccccc2c2nnc(SC3CCOC3=O)nc21 (configuration not stated)	27%	5%	·	·	·
CCS(=O)(=O)N1Cc2ccccc2CC1C(=O)Nc1cc(S(C)(=O)=O)ccc1Cl (configuration not stated)	35µM*	?	·	?	-11%
COC(=O)C(N)Cc1ccc(O)c(O)c1 (configuration not stated)	?	89µM*	·	6%	-18%
COc1cc(/C=C2/C(=O)N(c3ccc(C(=O)O)cc3)N=C2C)cc(OC)c1O	1.6µM*	-21%	·	?	13%
O=C(N/N=C/c1ccc(O)c(Br)c1)c1cc2c(ccc3ccccc32)o1	1%	-15%	·	6%	0%
Cc1cc(C)c(NC(=O)Cn2cc(S(=O)(=O)Cc3ccccc3F)c3ccccc32)c(C)c1	-2%	-20%	·	-9%	5%
CS(=O)(=O)NCC(c1ccco1)N1CCN(c2ccccc2)CC1 (configuration not stated)	0%	-5%[60.1 µM]	·	-12%	1%
NC(=S)n1[nH]c(-c2ccc([N+](=O)[O-])cc2)c(N=Nc2cccc(Cl)c2)c1=O	20µM*	?	-17%	40µM*	?
CCC(=O)C1=C(c2ccc(OC)c(OC)c2)N(C(=O)CC)n2c(CC)nnc2S1	47%	1%	·	0%	9%
Oc1ccc(-c2csc(Nc3ncccn3)n2)c(O)c1	1%	-4%	5%	-14%	36%
COc1ccccc1CCNC(=O)Cn1ccc2cc(S(=O)(=O)N3CCCC3)ccc21	25%	-12%	·	-7%	3%
